Of roughly 21,000 targets only a part is listed; those with the largest changes were picked by preference.
Compound: Cc1cc(ccc1-c1ccccc1)C(=O)N1CCCN(CC1)C(=O)CCl [compound 10]
Assay: probe-labelled cysteine peptide fold change vs DMSO (competition) (log2 fold change); higher = less target engagement (more negative = stronger competition)
Conditions: THP-1, incubation time: 4 h
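Also: competitive profiling in live THP-1 cells: cysteine peptides tagged with an iodoacetamide desthiobiotin (IA-DTB) probe, intensity after compound treatment relative to DMSO-treated cells.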

Sequence of UniProt Q5T5C0 (Q5T5C0 whole entry, looked up): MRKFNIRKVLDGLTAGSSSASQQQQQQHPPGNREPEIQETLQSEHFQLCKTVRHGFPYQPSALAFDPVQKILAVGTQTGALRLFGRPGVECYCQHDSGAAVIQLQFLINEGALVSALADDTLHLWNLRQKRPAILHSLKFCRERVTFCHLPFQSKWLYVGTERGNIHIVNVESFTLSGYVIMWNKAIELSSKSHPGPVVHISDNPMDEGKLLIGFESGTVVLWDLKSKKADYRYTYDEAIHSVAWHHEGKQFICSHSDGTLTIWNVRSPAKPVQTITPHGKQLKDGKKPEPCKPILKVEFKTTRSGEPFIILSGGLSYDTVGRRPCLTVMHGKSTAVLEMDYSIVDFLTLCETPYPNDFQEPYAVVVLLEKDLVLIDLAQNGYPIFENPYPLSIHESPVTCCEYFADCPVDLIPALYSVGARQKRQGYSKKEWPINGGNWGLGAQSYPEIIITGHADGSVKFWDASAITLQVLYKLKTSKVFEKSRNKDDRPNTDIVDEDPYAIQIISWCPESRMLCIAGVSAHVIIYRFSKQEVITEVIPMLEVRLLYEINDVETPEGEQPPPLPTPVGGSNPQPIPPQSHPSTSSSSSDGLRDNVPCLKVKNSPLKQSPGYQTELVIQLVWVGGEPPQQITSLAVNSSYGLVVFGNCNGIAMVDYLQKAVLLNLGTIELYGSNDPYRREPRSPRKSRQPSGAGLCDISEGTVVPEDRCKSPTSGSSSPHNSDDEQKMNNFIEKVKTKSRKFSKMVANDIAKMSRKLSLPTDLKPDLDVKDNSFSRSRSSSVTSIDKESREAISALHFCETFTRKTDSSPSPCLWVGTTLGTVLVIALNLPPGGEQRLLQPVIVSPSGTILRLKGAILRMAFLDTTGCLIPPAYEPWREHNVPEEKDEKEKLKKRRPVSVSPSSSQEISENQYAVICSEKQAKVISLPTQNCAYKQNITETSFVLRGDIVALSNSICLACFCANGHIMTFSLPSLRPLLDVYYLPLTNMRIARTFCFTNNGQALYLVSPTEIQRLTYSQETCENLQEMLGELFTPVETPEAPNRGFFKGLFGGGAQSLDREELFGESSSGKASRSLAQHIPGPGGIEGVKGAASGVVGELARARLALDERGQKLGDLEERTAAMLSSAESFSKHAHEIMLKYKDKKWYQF
Sequence of UniProt Q5JU69 (Q5JU69 whole entry, looked up): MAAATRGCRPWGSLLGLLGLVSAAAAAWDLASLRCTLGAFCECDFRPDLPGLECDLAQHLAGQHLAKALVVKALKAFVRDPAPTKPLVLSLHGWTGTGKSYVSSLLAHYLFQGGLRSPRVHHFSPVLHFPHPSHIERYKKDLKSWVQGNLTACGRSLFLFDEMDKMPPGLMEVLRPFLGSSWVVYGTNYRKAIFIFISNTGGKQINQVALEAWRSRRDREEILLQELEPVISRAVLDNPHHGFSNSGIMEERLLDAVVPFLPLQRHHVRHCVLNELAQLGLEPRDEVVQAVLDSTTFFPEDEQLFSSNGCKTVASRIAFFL
Sequence of UniProt Q96BS2 (Q96BS2 whole entry): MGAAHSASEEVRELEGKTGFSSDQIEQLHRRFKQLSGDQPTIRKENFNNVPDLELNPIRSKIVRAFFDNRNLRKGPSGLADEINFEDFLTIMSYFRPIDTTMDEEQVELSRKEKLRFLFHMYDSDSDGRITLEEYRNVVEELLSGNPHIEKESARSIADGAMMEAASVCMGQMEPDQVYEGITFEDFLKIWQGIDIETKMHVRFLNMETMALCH
Sequence of UniProt Q8NHU6 (Q8NHU6 whole entry, looked up): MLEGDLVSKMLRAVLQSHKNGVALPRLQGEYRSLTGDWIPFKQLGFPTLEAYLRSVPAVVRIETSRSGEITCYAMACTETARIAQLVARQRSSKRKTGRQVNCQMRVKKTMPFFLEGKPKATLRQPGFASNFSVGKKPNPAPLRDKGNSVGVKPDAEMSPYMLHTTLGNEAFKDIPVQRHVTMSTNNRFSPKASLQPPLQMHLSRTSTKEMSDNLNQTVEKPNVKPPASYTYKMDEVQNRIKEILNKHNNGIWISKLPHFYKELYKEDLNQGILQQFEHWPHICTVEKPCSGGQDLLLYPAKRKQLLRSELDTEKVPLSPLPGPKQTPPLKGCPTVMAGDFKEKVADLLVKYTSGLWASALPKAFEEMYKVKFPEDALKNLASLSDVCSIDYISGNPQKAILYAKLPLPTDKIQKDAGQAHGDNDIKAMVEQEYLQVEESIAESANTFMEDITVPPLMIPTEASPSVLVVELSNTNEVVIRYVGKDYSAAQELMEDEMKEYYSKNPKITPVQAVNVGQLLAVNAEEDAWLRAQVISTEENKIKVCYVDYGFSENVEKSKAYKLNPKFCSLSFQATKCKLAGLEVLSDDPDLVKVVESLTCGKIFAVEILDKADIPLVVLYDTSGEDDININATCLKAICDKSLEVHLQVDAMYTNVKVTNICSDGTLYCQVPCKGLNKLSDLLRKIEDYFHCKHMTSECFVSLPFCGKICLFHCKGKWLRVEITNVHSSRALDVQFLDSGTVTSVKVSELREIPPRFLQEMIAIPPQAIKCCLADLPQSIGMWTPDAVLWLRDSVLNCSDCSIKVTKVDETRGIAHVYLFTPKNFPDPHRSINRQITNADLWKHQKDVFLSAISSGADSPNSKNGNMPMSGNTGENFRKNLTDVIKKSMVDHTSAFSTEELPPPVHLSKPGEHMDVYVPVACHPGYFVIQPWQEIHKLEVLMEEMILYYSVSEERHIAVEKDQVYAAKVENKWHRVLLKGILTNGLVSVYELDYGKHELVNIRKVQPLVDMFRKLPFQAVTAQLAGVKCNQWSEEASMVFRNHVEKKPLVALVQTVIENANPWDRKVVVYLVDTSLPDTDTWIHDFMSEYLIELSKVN
Sequence of UniProt O75391 (O75391 whole entry, looked up): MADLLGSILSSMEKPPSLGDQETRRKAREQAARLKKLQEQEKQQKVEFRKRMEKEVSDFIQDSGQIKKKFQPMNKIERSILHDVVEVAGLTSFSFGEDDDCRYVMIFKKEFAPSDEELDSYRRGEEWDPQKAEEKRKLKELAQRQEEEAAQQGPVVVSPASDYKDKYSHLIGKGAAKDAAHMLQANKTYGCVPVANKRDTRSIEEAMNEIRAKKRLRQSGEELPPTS
Sequence of UniProt O76094 (O76094 whole entry, looked up): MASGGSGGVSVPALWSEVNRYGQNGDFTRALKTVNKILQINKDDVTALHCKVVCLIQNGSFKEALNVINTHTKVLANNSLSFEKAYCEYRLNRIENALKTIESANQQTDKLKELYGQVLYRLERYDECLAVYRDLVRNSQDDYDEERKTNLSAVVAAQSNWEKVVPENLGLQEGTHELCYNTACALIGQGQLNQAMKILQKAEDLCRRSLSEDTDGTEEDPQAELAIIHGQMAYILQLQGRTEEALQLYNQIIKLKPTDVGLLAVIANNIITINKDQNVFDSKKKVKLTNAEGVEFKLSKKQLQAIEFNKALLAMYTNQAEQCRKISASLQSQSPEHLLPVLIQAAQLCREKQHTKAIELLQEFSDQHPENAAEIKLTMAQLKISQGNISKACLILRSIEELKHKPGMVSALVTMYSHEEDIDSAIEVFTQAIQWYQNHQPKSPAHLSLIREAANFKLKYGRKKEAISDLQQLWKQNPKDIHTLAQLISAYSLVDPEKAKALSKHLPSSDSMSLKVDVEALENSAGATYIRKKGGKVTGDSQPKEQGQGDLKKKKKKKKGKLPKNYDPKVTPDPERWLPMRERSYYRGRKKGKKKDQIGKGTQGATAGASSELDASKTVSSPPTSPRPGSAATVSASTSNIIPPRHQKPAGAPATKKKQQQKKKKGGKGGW
Sequence of UniProt P60174 (P60174 whole entry, looked up): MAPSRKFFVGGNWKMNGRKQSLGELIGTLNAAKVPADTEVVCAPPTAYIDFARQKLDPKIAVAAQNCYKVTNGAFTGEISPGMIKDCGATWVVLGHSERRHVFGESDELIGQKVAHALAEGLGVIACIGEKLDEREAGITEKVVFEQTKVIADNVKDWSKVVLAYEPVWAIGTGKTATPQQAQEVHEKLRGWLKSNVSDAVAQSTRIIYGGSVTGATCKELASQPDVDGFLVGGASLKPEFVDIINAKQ
Sequence of UniProt Q9UGI8 (Q9UGI8 whole entry, looked up): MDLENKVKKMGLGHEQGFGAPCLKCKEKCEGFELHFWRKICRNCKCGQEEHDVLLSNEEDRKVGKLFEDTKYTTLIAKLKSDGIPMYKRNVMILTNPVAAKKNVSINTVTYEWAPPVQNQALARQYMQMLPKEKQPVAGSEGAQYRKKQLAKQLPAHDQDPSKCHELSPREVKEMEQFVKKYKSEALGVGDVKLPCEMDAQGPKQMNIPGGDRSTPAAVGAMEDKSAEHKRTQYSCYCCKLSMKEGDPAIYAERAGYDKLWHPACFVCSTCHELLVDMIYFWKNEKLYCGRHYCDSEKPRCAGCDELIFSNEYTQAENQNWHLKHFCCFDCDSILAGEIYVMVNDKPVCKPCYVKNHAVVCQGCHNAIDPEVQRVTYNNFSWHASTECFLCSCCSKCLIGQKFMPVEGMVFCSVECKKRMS
Sequence of UniProt Q86Y82 (Q86Y82 whole entry): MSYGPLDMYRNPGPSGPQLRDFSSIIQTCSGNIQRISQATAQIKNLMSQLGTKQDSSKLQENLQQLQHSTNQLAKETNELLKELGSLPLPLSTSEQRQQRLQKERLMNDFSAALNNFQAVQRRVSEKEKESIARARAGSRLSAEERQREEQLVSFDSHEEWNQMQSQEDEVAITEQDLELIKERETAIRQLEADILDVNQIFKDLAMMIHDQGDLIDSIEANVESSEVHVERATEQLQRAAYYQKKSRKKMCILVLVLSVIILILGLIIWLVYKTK
Sequence of UniProt Q9NWX6 (Q9NWX6 whole entry, looked up): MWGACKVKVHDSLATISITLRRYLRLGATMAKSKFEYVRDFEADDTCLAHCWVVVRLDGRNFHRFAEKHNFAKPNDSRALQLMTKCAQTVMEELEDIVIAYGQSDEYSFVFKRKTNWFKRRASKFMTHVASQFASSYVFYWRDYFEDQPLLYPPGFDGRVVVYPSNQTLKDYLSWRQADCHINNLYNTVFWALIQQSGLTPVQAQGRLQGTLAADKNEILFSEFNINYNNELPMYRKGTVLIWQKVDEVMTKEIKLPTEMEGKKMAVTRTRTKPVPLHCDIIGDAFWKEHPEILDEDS

Target	probe-labelled cysteine peptide fold change (10 µM)	probe-labelled cysteine peptide fold change (50 µM)
TARS_P26639_467_RFQQDDAHIFCAMEQIEDEIK (UniProt P26639)	0.126	0.326
SRPRB_Q9Y5M8_246_EFEFSQLPLKVEFLECSAK (UniProt Q9Y5M8)	-0.354	-1.1
SP3_Q02447_683_KFVCPECSK (UniProt Q02447)	0.188	0.33
SPAG5_Q96R06_907_TEQETLLLSTACPPTQEHPLPNDR (UniProt Q96R06)	-0.115	0.0555
TPI1_P60174_164_VAHALAEGLGVIACIGEK (UniProt P60174)	0.0839	0.00853
TONSL_Q96HA7_231_ECAHTMR (UniProt Q96HA7)	-0.316	-1.42
TOP1_P11387_504_AGNEKEEGETADTVGCCSLR (UniProt P11387)	-0.0614	-1.22
TMEM120A_Q9BXJ8_47_LQNNCTSSITR (UniProt Q9BXJ8)	-0.176	-0.0504
TGS1_Q96RS0_357_ECPASGQSEPR (UniProt Q96RS0)	-0.00223	0.216
TET2_Q6N021_784_VEECFHGENQYSK (UniProt Q6N021)	-0.295	-0.385
TFCP2_Q12800_72_ILPFQYVLCAATSPAVK (UniProt Q12800)	0.339	0.0755
TBL2_Q9Y4P3_240_GQVLSTINTNQMNNTHAAVSPCGR (UniProt Q9Y4P3)	-0.0462	0.0804
SON_P18583_92_CVSVQTDPTDEIPTKK (UniProt P18583)	-0.351	-1.24
TOR2A_Q5JU69_54_CTLGAFCECDFRPDLPGLECDLAQHLAGQHLAK (UniProt Q5JU69)	-0.184	0.309
TLE1_Q04724_621_QFQGHTDGASCIDISNDGTK<|>TLE4_Q04727_624_QFQGHTDGASCIDISNDGTK (UniProt Q04727+Q04724)	-0.231	-0.0783
TK1_P04183_206_ENCPVPGKPGEAVAAR (UniProt P04183)	-0.0233	-0.211
SP100_P23497_266+270_EMPCPLPCDEESPEAELHNHGIQINSCSVR (UniProt P23497)	-0.396	-1.25
SYK_P43405_89+101_THASPADLCHYHSQESDGLVCLLK (UniProt P43405)	-0.0638	-0.0651
STAT6_P42226_228_CESLVDIYSQLQQEVGAAGGELEPK (UniProt P42226)	0.0404	-0.0978

Target	probe-labelled cysteine peptide fold change (10 µM)	probe-labelled cysteine peptide fold change (50 µM)
SPAG9_O60271_1210_VTPGTFIPYCSMAHAQLCFHGHR (UniProt O60271)	0.231	1.04
TES_Q9UGI8_164_CHELSPR (UniProt Q9UGI8)	-0.162	-0.0644
STX12_Q86Y82_29_DFSSIIQTCSGNIQR (UniProt Q86Y82)	0.143	0.0626
SPECC1_Q5M775_578_ATEASAVEQTAESCEVQEMLK (UniProt Q5M775)	-0.116	-0.22
THG1L_Q9NWX6_47_DFEADDTCLAHCWVVVR (UniProt Q9NWX6)	-0.0809	0.0136
TBCCD1_Q9NVR7_337_CNESFIYLLSPLR (UniProt Q9NVR7)	0.178	0.422
SRP9_P49458_48_VTDDLVCLVYK (UniProt P49458)	0.216	-0.255
TDRD7_Q8NHU6_1029_CNQWSEEASMVFR (UniProt Q8NHU6)	-0.175	-0.845
TESC_Q96BS2_213_FLNMETMALCH (UniProt Q96BS2)	-0.431	-1.46
STXBP5_Q5T5C0_933_VISLPTQNCAYK (UniProt Q5T5C0)	0.186	0.107
SON_P18583-2_2133_DLMANATCFR (UniProt P18583)	5.1e-05	-0.396
SRP72_O76094_54_VVCLIQNGSFK (UniProt O76094)	0.0906	-0.275
TOR4A_Q9NXH8_230_HHCPEAR (UniProt Q9NXH8)	-0.165	0.0719
STAM2_O75886_76_VPHVALQALTLLGACVANCGK (UniProt O75886)	-0.0779	0.0749
SNX1_Q13596_318_LQEVECEEQR (UniProt Q13596)	-0.177	-0.146
SPAG7_O75391_101_SILHDVVEVAGLTSFSFGEDDDCR (UniProt O75391)	-0.0328	-0.0999
ST14_Q9Y5Y6_602+604_DCDCGLR (UniProt Q9Y5Y6)	-0.217	-1.07
SSH3_Q8TE77_434_QYECSLEQALR (UniProt Q8TE77)	-0.058	-0.0996

Reference: the supplement of paper PMC12067093, “Discovery and optimisation of a covalent ligand for TRIM25 and its application to targeted protein ubiquitination” (Chemical Science, 2025)
